Screening results from PubChem.
Sampled rows, rich in hits. Any-hit rate of the full collection: about 9.4%.
ELG1 DNA repair: inhibitors of ELG1-dependent DNA repair in HEK293T cells | Potency, µM (top dose mostly 46.1 µM), hits mostly inhibitors | AID 504467 | hit rate 2.3% among 330,000 | HEK293T ELG1-luciferase reporter, luminescence, 16 h; DNA damage induced by 5-fluorouridine; also: nearly all actives have a fitted effect of over 55% in size
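5-Fluorouridine DNA damage + compound/DMSO, 2,000 cells/well, 16 h, 37 °C/5% CO2. ONE-Glo, 30 min RT, luminescence. Readout = decrease in reporter signal.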
ELG1 genotoxic: induces genotoxicity in HEK293T cells with luciferase-tagged ELG1 | HEK293T ELG1-luciferase reporter, luminescence, 16 h | Potency, µM (top dose mostly 46 µM), actives largely listed as activators | hit rate 1.3% among 330,000 | AID 504466; also: nearly all actives have a fitted effect of over 60% in size
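HEK293T cells expressing luciferase-tagged ELG1 were treated with compound or DMSO for 16 hr at 37°C. Luciferase activity was then read after 30 min with ONE-Glo at room temperature; rising signal flags genetic stress.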
NPC1 prom act: activators of NPC1 promoter. Potency, µM (series often up to 9.22 µM), usual class: activators. AID 485313. hit rate 2.4% among 320,000. Huh7 NPC1 promoter luciferase reporter, 24 h; also: nearly all actives have a fitted effect of over 60% in size
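In 1536-well qHTS, Huh7 cells harboring an NPC1 promoter–luciferase construct received compound for 24 h; activation was quantified by luminescence following luciferase reagent addition.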
Rab9 promoter act: activators of Rab9 promoter; Huh7 Rab9 promoter-luciferase reporter, luminescence, 24 h; Potency, µM (top dose mostly 9.22 µM), actives largely listed as activators; hit rate 2.8% among 320,000; AID 485297; also: nearly all actives have a fitted effect of over 60% in size
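Stable Rab9-luc Huh7, 1500 cells/well, 2 h settle; cmpd in DMSO, 24 h, 37 °C/5% CO2; luciferase reagent 10 min RT; luminescence.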
SMN2 splice enh: SMN2 splice variant enhancement; HEK293 SMN2-luciferase splicing reporter, luminescence, 30-36 h; Potency, µM (titrated, usually from 46.1 µM), hits mostly activators; hit rate 2.8% among 210,000; also: nearly all actives have a fitted effect of over 55% in size
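HEK293 cells carry an SMN2 minigene-luciferase reporter in which exon 7 inclusion puts luciferase in frame. Cells were seeded at 2000 cells/well, attached for 10-12 hours, then exposed to compounds for 30-36 hours at 37C before ONE-Glo luminescence.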
FLuc modulator: firefly luciferase modulation, counter-screen for miR-21 project | purified FLuc, Km substrates, luminescence inhibition | hit rate 6.9% among 360,000 | Potency, µM (series often up to 57.5 µM), actives largely listed as inhibitors; also: nearly all actives have a fitted effect of over 55% in size
Target sequence (P08659 whole entry, looked up): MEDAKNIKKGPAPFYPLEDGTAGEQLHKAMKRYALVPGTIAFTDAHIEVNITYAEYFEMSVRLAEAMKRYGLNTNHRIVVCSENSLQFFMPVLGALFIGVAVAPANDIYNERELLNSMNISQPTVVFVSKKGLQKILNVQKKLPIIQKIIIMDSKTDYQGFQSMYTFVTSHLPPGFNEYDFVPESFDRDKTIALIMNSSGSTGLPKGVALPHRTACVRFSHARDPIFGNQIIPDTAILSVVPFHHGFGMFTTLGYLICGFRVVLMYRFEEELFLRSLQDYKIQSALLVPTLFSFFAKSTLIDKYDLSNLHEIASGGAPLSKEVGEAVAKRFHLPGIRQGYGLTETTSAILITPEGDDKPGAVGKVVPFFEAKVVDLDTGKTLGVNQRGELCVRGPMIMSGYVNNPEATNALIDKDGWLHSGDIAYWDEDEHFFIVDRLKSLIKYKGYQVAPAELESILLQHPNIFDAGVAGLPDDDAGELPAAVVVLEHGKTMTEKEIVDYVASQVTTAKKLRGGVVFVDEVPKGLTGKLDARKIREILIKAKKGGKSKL
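Biochemical qHTS of compounds, final roughly 60 µM downward over six points, against 10 nM purified firefly luciferase using Km concentrations of substrates (10 uM D-luciferin, 10 uM ATP) in Tris acetate pH 7.5 buffer; luminescence output.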
Large screens that a line does not name were inactive; ! = not confirmed by another sample. Calls follow the shape of the dose curve; as a rule, active = well fitted curve in the direction sought with a large enough effect; inconclusive = small, poorly fitted or top-dose-only effect, or another doubt; inactive = no such curve, though single readings can be large; an effect the other way counts as inactive or inconclusive.

CN1c2ccccc2C(C)(C)C12CC(c1ccc(S(=O)(=O)N3CCCCC3)cc1)=NO2 (centres undefined)	SMN2 splice enh 1.1µM
C/C(=N\NC(=O)c1cc(Br)ccc1O)c1ccccn1	ELG1 DNA repair inconclusive, ELG1 genotoxic 20.6µM, NPC1 prom act inconclusive, Rab9 promoter act inconclusive, FLuc modulator 16.9µM (no result: SMN2 splice enh)
Cc1cccc(N2CCN(C(=O)C3CCCCC3)CC2)c1C	ELG1 DNA repair inconclusive
O=C(CC(c1cccs1)N1Cc2ccccc2C1=O)Nc1ccccc1F (centres undefined)	none (no result: ELG1 DNA repair, ELG1 genotoxic, NPC1 prom act, Rab9 promoter act, SMN2 splice enh)
Brc1ccc(-c2cn3nc4c(nc3n2)CCCC4)cc1	ELG1 DNA repair inconclusive, ELG1 genotoxic inconclusive, NPC1 prom act 0.1µM, Rab9 promoter act 0.28µM, SMN2 splice enh 4µM, FLuc modulator 0.27µM
O=c1[nH]n2c(=O)c3c([nH]c2c1N=Nc1cccc(C(F)(F)F)c1)CCCC3	none
CCOC(=O)c1ccccc1NC(=O)Cn1c(=O)n(CCC(=O)N2CCc3ccccc3C2)c(=O)c2ccccc21	none (no result: ELG1 DNA repair, ELG1 genotoxic, NPC1 prom act, Rab9 promoter act)
COc1ccccc1NC(=S)NNC(=O)c1ccc(Cl)cc1Cl	ELG1 DNA repair inconclusive, SMN2 splice enh 16µM, FLuc modulator 11µM
CS(=O)(=O)c1ccc2nc(NC(=O)c3ccccc3Cl)sc2c1	FLuc modulator 16.9µM (no result: SMN2 splice enh)
Cn1c(-c2c(N)n(CCCc3ccccc3)c3nc4ccccc4nc23)nc2ccccc21	ELG1 DNA repair inconclusive
Cc1cc(Cl)ccc1OCC(=O)Nc1cccc(S(=O)(=O)NC2=NCCCCC2)c1	FLuc modulator 13µM (no result: SMN2 splice enh)
CCOC(=O)c1c(C)oc2c1c(C(c1cccnc1)N1CCN(C)CC1)c(O)c1ccccc12 (centres undefined)	ELG1 DNA repair inconclusive, ELG1 genotoxic inconclusive (no result: SMN2 splice enh)
Cc1ccc(C2=C/C(=C/c3cccnc3)C(=O)O2)c(C)c1	FLuc modulator 6µM
COc1ccc(OCc2cc(C(=O)NCc3nc(C)cs3)no2)c(Cl)c1	ELG1 DNA repair inconclusive, ELG1 genotoxic inconclusive, NPC1 prom act inconclusive, Rab9 promoter act inconclusive, FLuc modulator 13.5µM (no result: SMN2 splice enh)
Cc1nc(N/N=C\c2ccc3c(c2)OCO3)sc1C	ELG1 DNA repair inconclusive, ELG1 genotoxic inconclusive, NPC1 prom act 1.58µM, Rab9 promoter act 0.316µM, FLuc modulator 1.9µM (no result: SMN2 splice enh)
COc1ccc(-c2nc(C#N)c(NCc3ccc(C)cc3)o2)cc1OC	FLuc modulator inconclusive (no result: ELG1 DNA repair, ELG1 genotoxic, NPC1 prom act, Rab9 promoter act)
COc1ccc(N(CC(=O)NCCc2ccccc2)S(=O)(=O)c2ccccc2)c(OC)c1	none (no result: ELG1 DNA repair, ELG1 genotoxic, NPC1 prom act, Rab9 promoter act)
CC(C)C(NS(=O)(=O)c1ccc2c(c1)oc(=O)n2C)C(=O)NCCc1ccc(Cl)cc1 (centres undefined)	none (no result: ELG1 DNA repair, ELG1 genotoxic, NPC1 prom act, Rab9 promoter act)
Cc1cc(C(=O)N/N=C2\CC(=O)CC(C)(C)C2)c(C)n1-c1ccccc1	none
C=CCOc1ccc(-c2n[nH]c(=S)o2)cc1	ELG1 DNA repair inconclusive, FLuc modulator 24µM (no result: SMN2 splice enh)
COc1ccc(Cn2nnc3c(=O)[nH]c(C4CCCN(C(=O)c5ccc(C)cc5)C4)nc32)cc1 (centres undefined)	none (no result: ELG1 DNA repair, ELG1 genotoxic, NPC1 prom act, Rab9 promoter act)
COc1ccc(C)cc1NC(=O)c1cc2c(=O)n(Cc3cccnc3)ccc2nc1C	none (no result: ELG1 DNA repair, ELG1 genotoxic, NPC1 prom act, Rab9 promoter act, SMN2 splice enh)
C[C@H](CO)N1C[C@H](C)[C@@H](CN(C)S(=O)(=O)c2cccs2)Oc2ccc(NS(=O)(=O)c3ccccc3)cc2C1=O	ELG1 DNA repair 9.2µM (no result: NPC1 prom act, Rab9 promoter act, SMN2 splice enh, FLuc modulator)
COc1cc(C2=NOC(C(=O)N3CCCc4ccccc43)C2)cc(OC)c1OC (centres undefined)	ELG1 DNA repair inconclusive
Cc1ccc(OC(=O)COc2ccccc2)c(-n2nc3ccccc3n2)c1	ELG1 DNA repair inconclusive, ELG1 genotoxic 7.31µM, NPC1 prom act 3.55µM, Rab9 promoter act 2µM, FLuc modulator 8.49µM
CC(=O)Nc1ccc(NC(=O)C(C)Sc2n[nH]c(-c3ccc(C)cc3)n2)cc1 (centres undefined)	Rab9 promoter act inconclusive, FLuc modulator 24µM (no result: SMN2 splice enh)
O=c1cc(-c2ccc(F)cc2)[nH][nH]1	none
